Each structure is given as a SMILES string. The panel holds about 83,000 compounds, 20% with a hit somewhere; the sample as a whole holds those more often.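 Negative percent growth values reflect cell death: -40 means 40% of the cells present at the start died, and -100 means all died.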 Values without a mark were called inactive. Calls of active or inactive are those of the source. The calls were made as follows: active = growth percent below 10; inactive = the rest.

From PubChem BioAssay (NCI) come the findings set out here.

Test systems include SK-MEL-2 melanoma; EKVX NSCLC; SN12C renal; TK-10 renal; ACHN renal; CAKI-1 renal; A498 renal; CCRF-CEM leukemia; MOLT-4 leukemia; UO-31 renal.
What all share (experiment): NCI-60 one-dose screen, 48 h (100 = growth as untreated, 0 = no growth, -100 = all killed)
Conditions in all cases: 10 µM unless noted

Take `N#CCCN1CCN(CCC#N)C1=S`: the growth is 93.4% in the test on SK-MEL-2 melanoma; 102% in the test with EKVX NSCLC; 95.2% in the test on SN12C renal; 98.1% in the test on TK-10 renal; 102% in the test on ACHN renal; 86.4% in the test with CAKI-1 renal. The growth in the test on A498 renal was 87.9%; in the test on CCRF-CEM leukemia, 111%; in the test on MOLT-4 leukemia, 103%.

Consider `CC1(C)N=C(N)N=C(N)N1c1cccc(/C=C/C=C/c2cccc([N+](=O)[O-])c2)c1`, for which the growth was 67.2% with SK-MEL-2 melanoma; 83.6% in the test with SN12C renal; 81.5% in the test on UO-31 renal; 50.9% in the test with TK-10 renal; 95.6% in the test with ACHN renal; 96.9% with CAKI-1 renal. The growth with A498 renal was 65.2%; in the test on CCRF-CEM leukemia, 35%; with MOLT-4 leukemia, 45.5%.

Turning to `COc1nc2c(cc1S(=O)(=O)c1ccccc1)CCc1c-2cnn1-c1cccc(Cl)c1`, the growth in the test with SK-MEL-2 melanoma is 88.9%; in the test with SN12C renal it was 77.4%; in the test on UO-31 renal, -15.6% (active); with TK-10 renal it was 94.2%; with ACHN renal it was 68.3%; in the test on CAKI-1 renal, 63.5%. Besides, the growth with A498 renal was 54.6%; with CCRF-CEM leukemia, 70.4%; with MOLT-4 leukemia it was 66.1%.

Consider `O=C1/C(=C/c2ccc(Cl)cc2)N=C(c2ccccc2)N1CCc1cccs1`, for which the growth in the test with SK-MEL-2 melanoma is 69.5%; in the test on SN12C renal it was 45.6%; with UO-31 renal, 48.4%; in the test on TK-10 renal, 54.8%; with ACHN renal it was 43%; in the test on CAKI-1 renal it was 58.1%. In addition, the growth in the test with A498 renal was 72.7%; in the test with CCRF-CEM leukemia, 85.9%.

Consider `COc1ccc(C(=O)C2=CC(=O)C(=O)C2)cc1OC`, for which the growth in the test with SK-MEL-2 melanoma was 101%; in the test with SN12C renal, 109%; in the test on UO-31 renal, 91.5%; with TK-10 renal it was 98.7%; in the test on ACHN renal, 103%; in the test on CAKI-1 renal, 97.4%. Besides, the growth with A498 renal was 94.3%; in the test with CCRF-CEM leukemia, 95.3%; in the test with MOLT-4 leukemia, 101%.

In the case of `O=C1C(Br)=C(c2ccccc2)C(=O)C(Br)=C1c1ccccc1`, the growth in the test on SK-MEL-2 melanoma was 99.6%; with SN12C renal, 95.2%; in the test on UO-31 renal it was 77.9%; with TK-10 renal, 102%; in the test on ACHN renal, 92.2%; in the test with CAKI-1 renal, 94%. Also, the growth in the test with A498 renal was 67.3%; with CCRF-CEM leukemia, 31.9%; with MOLT-4 leukemia, 52.7%.

As for `CC(=O)Nc1ccc(S(=O)(=O)N/N=C\c2ccc(Cl)c(Cl)c2)cc1`, the growth in the test on SK-MEL-2 melanoma is 90.6%; in the test with EKVX NSCLC, 99.7%; in the test on SN12C renal, 99.1%; with TK-10 renal, 93.2%; in the test on ACHN renal, 98.5%; in the test with CAKI-1 renal it was 91.5%. Besides, the growth was 72.7% in the test with A498 renal, 92.8% in the test with CCRF-CEM leukemia and 100% in the test with MOLT-4 leukemia.

Consider `COc1ccc(-c2c3c(N)c4c(nc3nc3c2c(C)nn3-c2ccccc2)CCCCC4)cc1`, for which the growth in the test on SK-MEL-2 melanoma was 83.3%; in the test on SN12C renal it was 93%; in the test on UO-31 renal, 61.6%; in the test on TK-10 renal, 74.8%; in the test on ACHN renal, 77.9%; with CAKI-1 renal, 84.2%. In addition, the growth in the test on A498 renal is 87.9%; with CCRF-CEM leukemia, 48%; in the test on MOLT-4 leukemia, 49.5%.

Consider `Clc1ccc2c(c1)C[C@H]1C[C@@H](c3cccs3)N2O1`, for which the growth in the test with SK-MEL-2 melanoma was 113%; with SN12C renal it was 106%; with UO-31 renal, 93.4%; with TK-10 renal, 104%; in the test on ACHN renal it was 104%; in the test on CAKI-1 renal it was 94.4%. Besides, the growth in the test on A498 renal is 77.1%; in the test on CCRF-CEM leukemia, 100%; in the test with MOLT-4 leukemia it was 89.3%.

`Cc1ccc(-c2nnc(COc3ccc(-c4nnc(N)s4)cc3)o2)cc1`: the growth in the test with SK-MEL-2 melanoma is 104%; with SN12C renal it was 82.2%; in the test with UO-31 renal, 91.7%; in the test with TK-10 renal, 106%; with ACHN renal, 107%; in the test with CAKI-1 renal it was 94.8%. Besides, the growth is 103% with A498 renal, 47.7% in the test on CCRF-CEM leukemia and 77.6% in the test with MOLT-4 leukemia.

In the case of `O=C1c2ccccc2C(=O)c2c(Nc3ccc(CCO)cc3)ccc(O)c21`, the growth in the test on SK-MEL-2 melanoma was 103%; with SN12C renal, 85.5%; in the test on UO-31 renal, 47.4%; in the test with TK-10 renal, 100%; in the test on ACHN renal, 64.4%; in the test with CAKI-1 renal, -4.04% (active). Also, the results for the growth in the test on A498 renal, with CCRF-CEM leukemia and in the test on MOLT-4 leukemia were 51.5%, 39.8% and 35.9%, respectively.

With `CCN(CC)CCCNc1ccc(C)c2sc3ccccc3c(=O)c12`, the growth in the test on SK-MEL-2 melanoma was 94%; with EKVX NSCLC, 87.9%; in the test on SN12C renal, 40.5%; in the test with UO-31 renal, 44.7%; in the test on ACHN renal, 20.9%; in the test with CCRF-CEM leukemia, 21.8%. The growth in the test with MOLT-4 leukemia is 15.3%.

For the compound `COc1ccc(/C=C(\C#N)c2ccc(OC)cc2)cc1`, the growth in the test with SK-MEL-2 melanoma is 54.4%; in the test on EKVX NSCLC, 92.2%; in the test on SN12C renal, 67.5%; with TK-10 renal, 76.7%; with CAKI-1 renal it was 64.7%; with A498 renal, 46.6%. For the same compound, the growth is 55.6% in the test on CCRF-CEM leukemia and 56.9% in the test with MOLT-4 leukemia.

Turning to `CCN1CCN(c2ccc(Nc3ncc4ccc5ncn(C(C)C)c5c4n3)nc2)CC1`, the growth was -56.7% (active) in the test with SK-MEL-2 melanoma; -6.84% (active) in the test on EKVX NSCLC; 4.25% (active) in the test with SN12C renal; -5.17% (active) in the test on UO-31 renal; -10.7% (active) in the test with CAKI-1 renal; -61.5% (active) in the test with A498 renal. Also, the results for the growth in the test with CCRF-CEM leukemia and with MOLT-4 leukemia were 4.85% (active) and 2.48% (active), respectively.

`Fc1c[c-]c(-c2ccccn2)c(F)c1.Fc1c[c-]c(-c2ccccn2)c(F)c1.[Cl][Pt+].[Cl][Pt+].c1ccc([PH+](C[PH+](c2ccccc2)c2ccccc2)c2ccccc2)cc1`: the growth was 8.6% (active) with SK-MEL-2 melanoma; 12.4% in the test on EKVX NSCLC; 5.5% (active) in the test with SN12C renal; 75.9% in the test on UO-31 renal; 89.3% with ACHN renal; 21.6% with A498 renal. The growth in the test on MOLT-4 leukemia was 23.4%.

Regarding `Cc1nn(-c2ccccc2)c2nc3nc4c(c(N)c3c(-c3ccc(Cl)cc3)c12)CCCC4`, the growth in the test on SK-MEL-2 melanoma was 98.3%; in the test on SN12C renal, 96.3%; in the test on UO-31 renal it was 84.4%; with TK-10 renal, 112%; with ACHN renal, 81.8%; with CAKI-1 renal it was 90.5%. For the same compound, the growth is 97.2% in the test with A498 renal, 92.5% in the test with CCRF-CEM leukemia and 97% in the test on MOLT-4 leukemia.
